We go through six compounds from PubChem BioAssay.

SMILES strings stand for the structures. Inconclusive results are not listed. Active and inactive are the calls of the source.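 The calls were made as follows, unless noted: active = inhibition above 54%, about 3 SD of non-fluorescent compounds; inactive = the rest.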

By inhibition is commonly meant the change of the read-out against control, counted positive when it falls.

Assay [1] can be described thus: rapamycin-like changes in RPL19A-GFP expression – cell-based, S. cerevisiae, multiplex flow cytometry, primary screen (AID 1862; in the data active = percent of DMSO control GFP below about 86%;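 also: lower values mimic rapamycin by blocking the RPL19A rise seen in DMSO cells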). The conditions noted are these: S. cerevisiae RPL19A-GFP strain, flow cytometry fluorescence, 3 h; at 10 µM; stronger effect = lower value. (Flow cytometry measures light scatter and fluorescence of single cells or particles in a stream.)
Assay [2] can be described thus: TOR pathway GLN3 branch reporter MEP2-GFP changes – S. cerevisiae, multiplex flow cytometry, primary screen (AID 1867;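 active = GFP response, as percent of the DMSO control, above the screen-wide mean plus 3 SD, about 139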;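 also: median GFP channel fluorescence of barcode-gated MEP2-GFP cells measured by flow cytometry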). The conditions noted are these: S. cerevisiae MEP2-GFP strain, 3 h, at 10 µM, stronger effect = higher value, 100% means same as DMSO wells.
The nature of assay [3]: TOR pathway RTG branch CIT2 reporter changes – S. cerevisiae, GFP fusion, multiplex flow cytometry, primary screen (AID 1870;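 active = percent response above a set limit, the screen-wide mean plus 3 SD, cut at about 130% in these data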;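 also: barcoded CIT2-GFP strain pooled with four other GFP strains with rapamycin as positive control; median GFP fluorescence per well over plate mean of DMSO wells so 100% = DMSO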). The conditions noted are these: S. cerevisiae CIT2-GFP expression, 3 h, at 10 µM, stronger effect = higher value.
The nature of assay [4]: TOR pathway LAP4-GFP level changes – S. cerevisiae, multiplex flow cytometry, primary screen (AID 1873;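 active = GFP signal, as percent of the solvent control, above the screen mean plus 3 SD, about 149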). To be noted: S. cerevisiae LAP4-GFP expression, 3 h, at 10 µM, stronger effect = higher value.
Assay [5] can be described thus: yeast AGP1-GFP level changes, GLN3 branch – cell-based, multiplex flow cytometry, S. cerevisiae, primary screen (AID 1887;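 active = GFP signal above the screen-wide mean plus 3 SD, that is over about 124.5% of the solvent control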;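 also: AGP1-GFP fusion strain of S. cerevisiae within a five-strain barcoded multiplex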). To be noted: 3 h, at 10 µM, stronger effect = higher value.
Assay [6] can be described thus: reduced mouse 2C T cell binding to pMHC/ICAM-1 vesicles – MLPCN validation set, flow cytometry, LFA-1/ICAM-1 modulator project, pilot screen (AID 2523;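 active = response below a set limit, under 55% cells CD8-positive and vesicle-bound, and CD8 cells' 90th-percentile brightness under 279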;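 as to vesicle binding response: mean PE anti-B7-1 fluorescence of CD8+ cells relative to row control; 100% = QL9-loaded vesicles with DMSO vehicle in the same plate row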). To be noted: 2C mouse CD8+ T cells, at 7 µM, stronger effect = lower value; double positive events: measured here: CD8+/vesicle+ event percentage.
Assay [7] addresses Integrin beta-1 (Homo sapiens) + Integrin alpha-4 (Homo sapiens) (UniProt P13612+P05556). Nature of the assay: alpha4beta1 integrin LIBS antibody binding reduction – U937 cells, HUTS-21 mAb, flow cytometry, validation set, VLA-4 allosteric modulator project, pilot screen (AID 2674;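 active = inhibition above 50%, about 3 SD of the validation set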;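 also: antibody binding induced by the VLA-4 ligand LDV present at three times its Kd; 0% = LDV ligand with antibody and no compound and 100% = antibody without LDV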). The conditions noted are these: HUTS-21 LIBS mAb binding, at 6.7 µM, stronger effect = higher value, binding induced by LDV ligand.

Assay [8] is described as follows: calorie-restriction mimetic ROS inhibitors, yeast – validation compound set, pilot screen (AID 2706;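 active = superoxide response below 65% of plate, a cut near 3 SD across the whole screen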;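 also: yeast exposed to compound for one week at 30 degrees C before staining; 100% = mean of all compound wells on the same plate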). To be noted: S. cerevisiae aging, superoxide DHE fluorescence; at 10 µM, stronger effect = lower value.
Assay [9] has as its target Beta-adrenergic receptor kinase 1 (Homo sapiens) (UniProt P25098). Put plainly: GRK2 binders displacing RNA aptamer, biochemical, validation, human GRK2, bead flow cytometry (AID 488806;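 active = aptamer binding inhibition above 30%, about 3 SD of noise from non-fluorescent compounds; inactive = inhibition at or below 30%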). To be noted: bead-bound GRK2, FAM-aptamer displacement, at 10 µM, stronger effect = higher value.
Assay [10] addresses AP-2 complex subunit beta (Homo sapiens) (UniProt P63010). Nature of the assay: beta-arrestin/AP2 interaction blockers – biochemical, validation set, GST-AP2 beads, flow cytometry, pilot screen (AID 504541).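 Also: AP2 carries R879A mutation and is captured from E. coli lysate; bead-bound FITC arrestin peptide fluorescence measuring arrestin peptide binding to AP2; 0% = DMSO wells and 100% = excess unlabeled arrestin peptide control.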 The conditions noted are these: FITC arrestin peptide, at 10 µM, stronger effect = higher value, AP2 beta2 appendage fragment, R879A mutant.
Assay [11] in a line: cytosolic pH regulators acting via V-ATPase – S. cerevisiae, pHLuorin, HTS validation (AID 504600; in the data active = response above about 15%;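 also: plate controls were DMSO for no effect and reference compound for full effect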). The conditions noted are these: V-ATPase proton transport, at 10 µM, stronger effect = higher value.
In assay [12] the test system is anti-desmoglein-3 scFv antibody binding to human DSG3. Nature of the assay: blockers of pathogenic pemphigus antibody–desmoglein-3 binding – biochemical, validation compound set, bead-based, flow cytometry, pilot screen (AID 588368;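 active = binding below the plate cutoff, the plate median minus 3 SD, with a reading above zero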;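 also: signal is the median channel fluorescence of bead-bound GFP antibody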). The conditions noted are these: Protein G beads, DSG3-Fc, scFv-GFP binding, at 10 µM, stronger effect = lower value.
The nature of assay [13]: Nile Red efflux blockade in pump-expressing yeast – validation compound set, multiplex, phenotypic, pilot screen (AID 588506;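 active = efflux inhibition above 0.42, the validation set average plus 4 SD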;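 also: Nile Red retained in cells so higher fluorescence means more efflux inhibition; 0 = negative control wells and 1 = enniatin B 25 µM full block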). To be noted: S. cerevisiae pump-expressing triplex, Nile Red efflux flow cytometry; at 10 µM; stronger effect = higher value; the pumps come from Candida albicans.
The target in assay [14] is ATP-binding cassette sub-family B member 6 (Homo sapiens) (UniProt Q9NP58). Nature of the assay: blockers of ABCB6-driven porphyrin uptake – K562-ABCB6 cells, flow cytometry, validation set, pilot screen (AID 588550;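 active = inhibition above the screen-wide mean plus 3 SD, about 51%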;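 also: 0% = DMSO wells and 100% = benzethonium chloride 70 µM positive control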). To be noted: K562-ABCB6 porphyrin accumulation, 1 h, at 10 µM, stronger effect = higher value.
A short description of assay [15]: AML differentiation inducers, ER-HoxA9 marrow cells – cell-based, GFP/MAC1 double positive, flow cytometry, validation set, primary screen (AID 588685;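 active = differentiation response of at least 50%, scaled between solvent and reference control, from cells with both markers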;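 also: compound exposure lasts four days before antibody staining and flow analysis; 0% = DMSO wells and 100% = 5 µM fulvestrant positive control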). The conditions noted are these: stronger effect = higher value, normalized: vehicle 0, fulvestrant 100.

Integrin beta-1 (Homo sapiens) + Integrin alpha-4 (Homo sapiens), sequence (P05556 whole entry, looked up): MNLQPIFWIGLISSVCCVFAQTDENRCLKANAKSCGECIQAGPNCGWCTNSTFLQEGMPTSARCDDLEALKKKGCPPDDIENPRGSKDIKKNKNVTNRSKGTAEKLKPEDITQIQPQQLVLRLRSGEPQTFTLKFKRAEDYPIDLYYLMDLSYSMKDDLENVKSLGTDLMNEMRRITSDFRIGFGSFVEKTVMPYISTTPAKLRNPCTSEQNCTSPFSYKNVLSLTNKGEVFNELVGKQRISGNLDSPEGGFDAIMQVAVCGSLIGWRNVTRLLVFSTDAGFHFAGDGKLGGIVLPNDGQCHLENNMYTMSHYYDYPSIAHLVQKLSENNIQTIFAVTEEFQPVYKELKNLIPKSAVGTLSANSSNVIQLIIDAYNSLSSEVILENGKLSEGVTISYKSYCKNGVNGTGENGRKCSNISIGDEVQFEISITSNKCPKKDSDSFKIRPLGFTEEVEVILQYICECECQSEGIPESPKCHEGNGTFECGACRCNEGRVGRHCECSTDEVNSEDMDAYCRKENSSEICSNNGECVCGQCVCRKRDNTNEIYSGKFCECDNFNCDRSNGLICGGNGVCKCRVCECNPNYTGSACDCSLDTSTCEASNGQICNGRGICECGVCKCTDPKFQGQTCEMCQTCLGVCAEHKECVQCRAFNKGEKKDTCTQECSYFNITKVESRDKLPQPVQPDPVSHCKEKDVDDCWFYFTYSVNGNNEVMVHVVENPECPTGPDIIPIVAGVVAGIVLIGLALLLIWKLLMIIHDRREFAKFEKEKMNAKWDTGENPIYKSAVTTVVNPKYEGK
Integrin beta-1 (Homo sapiens) + Integrin alpha-4 (Homo sapiens), sequence (P13612 whole entry, looked up): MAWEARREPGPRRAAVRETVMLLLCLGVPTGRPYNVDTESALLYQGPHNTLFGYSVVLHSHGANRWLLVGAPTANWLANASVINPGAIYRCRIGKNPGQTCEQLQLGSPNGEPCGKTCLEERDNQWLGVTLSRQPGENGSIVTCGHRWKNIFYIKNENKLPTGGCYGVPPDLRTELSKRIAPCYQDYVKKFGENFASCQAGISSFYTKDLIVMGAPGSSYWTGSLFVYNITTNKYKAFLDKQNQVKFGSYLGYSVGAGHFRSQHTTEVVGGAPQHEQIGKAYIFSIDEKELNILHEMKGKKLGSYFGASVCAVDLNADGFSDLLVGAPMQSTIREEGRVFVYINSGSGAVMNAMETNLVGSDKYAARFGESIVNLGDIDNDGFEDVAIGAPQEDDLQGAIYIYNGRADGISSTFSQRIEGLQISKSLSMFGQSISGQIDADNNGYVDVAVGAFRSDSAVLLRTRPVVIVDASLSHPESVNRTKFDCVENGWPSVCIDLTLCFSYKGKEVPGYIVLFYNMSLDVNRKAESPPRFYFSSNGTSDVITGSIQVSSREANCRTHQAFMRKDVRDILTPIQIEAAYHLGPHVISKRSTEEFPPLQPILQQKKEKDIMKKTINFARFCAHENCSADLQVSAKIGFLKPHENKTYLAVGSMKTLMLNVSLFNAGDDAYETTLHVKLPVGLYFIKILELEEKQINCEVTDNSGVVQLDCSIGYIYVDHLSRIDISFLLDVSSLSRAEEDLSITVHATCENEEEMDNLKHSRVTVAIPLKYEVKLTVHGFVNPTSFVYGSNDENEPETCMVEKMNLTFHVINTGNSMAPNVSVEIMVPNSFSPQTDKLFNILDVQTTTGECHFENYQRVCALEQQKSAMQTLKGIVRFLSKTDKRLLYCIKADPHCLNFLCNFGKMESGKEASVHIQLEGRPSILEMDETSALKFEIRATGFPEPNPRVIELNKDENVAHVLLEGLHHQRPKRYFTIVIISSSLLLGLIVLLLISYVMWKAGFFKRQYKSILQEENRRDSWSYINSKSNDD
ATP-binding cassette sub-family B member 6 (Homo sapiens), sequence (Q9NP58 whole entry, looked up): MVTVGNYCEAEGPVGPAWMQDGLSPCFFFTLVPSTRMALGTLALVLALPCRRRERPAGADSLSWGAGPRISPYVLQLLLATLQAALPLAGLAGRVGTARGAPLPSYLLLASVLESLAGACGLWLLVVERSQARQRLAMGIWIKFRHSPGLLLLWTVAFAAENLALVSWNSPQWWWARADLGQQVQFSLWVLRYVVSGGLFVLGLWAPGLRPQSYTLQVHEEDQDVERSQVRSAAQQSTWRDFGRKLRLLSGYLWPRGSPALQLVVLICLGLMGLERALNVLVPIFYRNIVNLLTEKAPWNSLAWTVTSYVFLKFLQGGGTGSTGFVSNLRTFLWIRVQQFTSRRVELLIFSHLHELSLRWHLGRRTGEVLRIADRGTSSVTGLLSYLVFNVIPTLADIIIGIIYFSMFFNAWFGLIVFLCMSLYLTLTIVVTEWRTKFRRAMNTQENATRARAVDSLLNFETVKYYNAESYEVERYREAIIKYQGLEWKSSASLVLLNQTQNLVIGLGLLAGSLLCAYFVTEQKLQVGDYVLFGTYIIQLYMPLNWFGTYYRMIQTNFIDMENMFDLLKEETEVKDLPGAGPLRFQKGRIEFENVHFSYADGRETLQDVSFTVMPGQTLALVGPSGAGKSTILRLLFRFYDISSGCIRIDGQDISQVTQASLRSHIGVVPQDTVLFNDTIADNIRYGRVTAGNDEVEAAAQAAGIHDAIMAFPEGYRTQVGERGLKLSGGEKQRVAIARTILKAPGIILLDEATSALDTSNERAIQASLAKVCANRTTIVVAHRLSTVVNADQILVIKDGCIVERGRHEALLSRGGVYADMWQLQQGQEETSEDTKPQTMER
Beta-adrenergic receptor kinase 1 (Homo sapiens), sequence (P25098 whole entry, looked up): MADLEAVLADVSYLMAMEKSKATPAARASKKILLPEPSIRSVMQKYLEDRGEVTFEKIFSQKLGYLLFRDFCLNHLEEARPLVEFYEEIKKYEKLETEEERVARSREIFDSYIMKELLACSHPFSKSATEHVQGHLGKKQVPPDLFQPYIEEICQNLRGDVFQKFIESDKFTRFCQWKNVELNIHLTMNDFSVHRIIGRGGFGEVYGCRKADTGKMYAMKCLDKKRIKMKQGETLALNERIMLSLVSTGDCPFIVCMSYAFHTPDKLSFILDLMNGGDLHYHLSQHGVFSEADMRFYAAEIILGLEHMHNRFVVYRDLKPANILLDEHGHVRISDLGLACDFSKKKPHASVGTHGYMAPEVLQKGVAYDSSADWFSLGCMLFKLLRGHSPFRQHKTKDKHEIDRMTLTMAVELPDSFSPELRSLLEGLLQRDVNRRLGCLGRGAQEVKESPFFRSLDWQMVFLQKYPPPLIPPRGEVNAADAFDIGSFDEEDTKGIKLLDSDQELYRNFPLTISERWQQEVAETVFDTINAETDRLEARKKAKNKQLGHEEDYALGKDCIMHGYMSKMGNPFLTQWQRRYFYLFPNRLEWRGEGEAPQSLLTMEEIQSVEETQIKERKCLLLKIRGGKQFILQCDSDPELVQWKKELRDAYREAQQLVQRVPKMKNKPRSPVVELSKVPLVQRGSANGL
AP-2 complex subunit beta (Homo sapiens), sequence (P63010 whole entry, looked up, the tested form may be a part, one chain of several): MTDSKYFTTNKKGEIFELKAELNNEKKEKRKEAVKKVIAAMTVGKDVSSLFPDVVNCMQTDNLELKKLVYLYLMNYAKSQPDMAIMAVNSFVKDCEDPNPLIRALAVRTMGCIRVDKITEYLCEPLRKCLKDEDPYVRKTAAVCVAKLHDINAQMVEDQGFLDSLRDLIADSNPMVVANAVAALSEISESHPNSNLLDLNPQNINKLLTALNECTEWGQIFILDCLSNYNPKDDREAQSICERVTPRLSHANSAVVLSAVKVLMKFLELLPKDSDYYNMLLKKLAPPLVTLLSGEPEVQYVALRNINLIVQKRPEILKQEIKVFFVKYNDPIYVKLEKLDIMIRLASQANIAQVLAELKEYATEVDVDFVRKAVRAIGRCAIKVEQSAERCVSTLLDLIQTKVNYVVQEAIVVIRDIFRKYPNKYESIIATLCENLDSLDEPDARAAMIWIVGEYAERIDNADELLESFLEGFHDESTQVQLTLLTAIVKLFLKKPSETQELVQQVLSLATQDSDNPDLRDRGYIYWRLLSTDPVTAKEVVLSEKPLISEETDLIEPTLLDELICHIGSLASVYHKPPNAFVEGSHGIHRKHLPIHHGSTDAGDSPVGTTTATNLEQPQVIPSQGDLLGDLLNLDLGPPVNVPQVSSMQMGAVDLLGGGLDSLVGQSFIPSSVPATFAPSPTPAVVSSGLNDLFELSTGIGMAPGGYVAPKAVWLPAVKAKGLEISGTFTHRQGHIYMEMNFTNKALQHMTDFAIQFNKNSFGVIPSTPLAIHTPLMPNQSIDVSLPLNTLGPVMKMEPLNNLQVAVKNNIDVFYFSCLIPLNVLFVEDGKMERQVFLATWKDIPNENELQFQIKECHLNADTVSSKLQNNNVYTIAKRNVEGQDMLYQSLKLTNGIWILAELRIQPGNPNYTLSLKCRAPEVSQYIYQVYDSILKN

With `C=CCc1ccccc1OCC(O)CNC(C)C` (stereo unspecified), in assay [1], the percent of DMSO control GFP is 103% (inactive). Further, the GFP response vs DMSO was 107% (inactive) in assay [2] and 108% (inactive) in assay [4]. In addition, in assay [3], the percent response of DMSO control was 104% (inactive). In addition, the GFP response, % of DMSO in assay [5] was 118% (inactive). Besides, the double positive events in [6] worked out at 61.2%. Further, the vesicle binding response in [6] is 209% (inactive). Further, the inhibition was -11.3% (inactive) in assay [7], -4.94% (inactive) in assay [10] and -2% (inactive) in [14]. Besides, in assay [8], the superoxide response (% of plate) was 96.7% (inactive). Also, the aptamer binding inhibition in assay [9] is -32% (inactive). Besides, the response in [11] is 0.57% (inactive). In addition, the binding (% of control) in assay [12] is 107% (inactive). The efflux inhibition (fraction of control) in assay [13] was 0.12 (inactive). Moreover, the differentiation response in assay [15] is -11.9% (inactive).

Regarding `O=C(/C=C/c1ccc(Cl)cc1)NCCc1ccccc1`, in assay [1], the percent of DMSO control GFP was 102% (inactive). For the same compound, the GFP response vs DMSO in assay [2] was 92.8% (inactive); in assay [4] it was 97.4% (inactive). The percent response of DMSO control in assay [3] was 97.9% (inactive). Also, in assay [5], the GFP response, % of DMSO is 97.5% (inactive). For the same compound, the double positive events in assay [6] was found to be 54.1%. Also, the vesicle binding response in assay [6] is 270% (inactive). The inhibition is 2.56% (inactive) in assay [7], -7.53% (inactive) in assay [10] and 7% (inactive) in [14]. In addition, in [8], the superoxide response (% of plate) was 106% (inactive). For the same compound, the aptamer binding inhibition in assay [9] is -1% (inactive). In addition, the response in assay [11] was 2.01% (inactive). Further, the binding (% of control) in [12] is 98.2% (inactive). In addition, the efflux inhibition (fraction of control) in assay [13] is -0.09 (inactive). Moreover, the differentiation response in assay [15] was -5.05% (inactive).

As to `CCCCNc1cc(C(=O)O)cc(S(N)(=O)=O)c1Oc1ccccc1`, the percent of DMSO control GFP in assay [1] was 102% (inactive). For the same compound, the GFP response vs DMSO in assay [2] is 103% (inactive); in [4], 89.3% (inactive). Moreover, the percent response of DMSO control in assay [3] was 97.9% (inactive). Further, the GFP response, % of DMSO in [5] was 102% (inactive). In addition, the double positive events in [6] was 52.3%. Moreover, the vesicle binding response in [6] is 179% (inactive). Moreover, the inhibition in [7] is 16.6% (inactive); in assay [10] it was 1.29% (inactive); in assay [14], 11% (inactive). Further, the superoxide response (% of plate) in assay [8] is 96.1% (inactive). For the same compound, the aptamer binding inhibition in [9] was 6% (inactive). The response in assay [11] was 10.1% (inactive). Also, the binding (% of control) in [12] was 99.5% (inactive). In addition, the efflux inhibition (fraction of control) in [13] is 0.06 (inactive). For the same compound, the differentiation response in [15] was -9.89% (inactive).

As to `O=C(O)CC(O)C(=O)O` (stereo unspecified), the percent of DMSO control GFP in assay [1] was 101% (inactive). Further, the GFP response vs DMSO in [2] is 106% (inactive); in assay [4], 104% (inactive). Moreover, the percent response of DMSO control in assay [3] was 103% (inactive). Moreover, in [5], the GFP response, % of DMSO was 99.6% (inactive). This compound showed a double positive events in assay [6] of 62.1%. For the same compound, the vesicle binding response in [6] is 146% (inactive). Also, the figures for the inhibition in assay [7], in assay [10] and in assay [14] were 10.9% (inactive), 1.04% (inactive) and 14% (inactive), respectively. The superoxide response (% of plate) in assay [8] is 95.8% (inactive). Moreover, the aptamer binding inhibition in assay [9] is 3% (inactive). The response in assay [11] is -1.46% (inactive). The binding (% of control) in [12] is 99.3% (inactive). Also, the efflux inhibition (fraction of control) in assay [13] was 0.1 (inactive). Also, the differentiation response in assay [15] was 1.41% (inactive).

`OC(CCN1CCCCC1)(c1ccccc1)C1CCCCC1` (stereo unspecified): in assay [1], the percent of DMSO control GFP is 107% (inactive). In addition, the figures for the GFP response vs DMSO in assay [2] and in assay [4] were 102% (inactive) and 106% (inactive), respectively. Further, the percent response of DMSO control in assay [3] was 108% (inactive). The GFP response, % of DMSO in assay [5] is 105% (inactive). The double positive events in assay [6] stood at 40.6%. In addition, the vesicle binding response in assay [6] was 185% (inactive). In addition, the values for the inhibition in [7], in assay [10] and in assay [14] were 0% (inactive), -9.7% (inactive) and 5% (inactive), respectively. In [8], the superoxide response (% of plate) was 97.3% (inactive). Also, the aptamer binding inhibition in assay [9] is -3% (inactive). The response in assay [11] is -2.57% (inactive). Also, the binding (% of control) in assay [12] is 108% (inactive). Besides, the efflux inhibition (fraction of control) in [13] is -0.05 (inactive). Besides, the differentiation response in [15] is -8.27% (inactive).

Take `CC(C)[N+]1(C)[C@@H]2CC[C@H]1CC(OC(=O)C(CO)c1ccccc1)C2` (stereo partly specified): the percent of DMSO control GFP in assay [1] was 101% (inactive). Further, the GFP response vs DMSO in [2] is 95.9% (inactive); in assay [4], 101% (inactive). Besides, the percent response of DMSO control in assay [3] is 102% (inactive). The GFP response, % of DMSO in assay [5] was 104% (inactive). Besides, the double positive events in assay [6] amounted to 53.4%. The vesicle binding response in [6] is 158% (inactive). The inhibition in [7] was 27.7% (inactive); in assay [10] it was 7.81% (inactive); in [14], 11% (inactive). The superoxide response (% of plate) in [8] is 94.6% (inactive). Moreover, the aptamer binding inhibition in assay [9] was -2% (inactive). The response in [11] is 2.53% (inactive). Further, in [12], the binding (% of control) was 102% (inactive). In assay [13], the efflux inhibition (fraction of control) was -0.12 (inactive). The differentiation response in assay [15] is -9.89% (inactive).
